Screens: PubChem BioAssay, several laboratories
Ba/F3 V617F tox: lowers viability of Ba/F3 cells expressing EpoR and JAK2V617F | ATP luminescence | inhibition, % at 5.6 µM | 220,000 tested, 1.1% active | AID 1446;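 active means inhibition above the campaign mean plus 3 SD over all tested compounds, cut at about 24% in these data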;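 further: cytokine-independent growth of Ba/F3 cells driven by EpoR plus mutant JAK2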
APP 5UTR inh: APP translation inhibition; SH-SY5Y APP 5'UTR-luciferase reporter, luminescence; 190,000 tested, 0.82% active; inhibition, % at 2 µM;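 active means inhibition above a set limit, derived from the sample mean plus 3 SD, cut at about 45% in these data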
aSyn UTR inh: 5' untranslated region of α-synuclein, MLPCN primary screen; alpha-synuclein 5'UTR reporter, inhibitor activity; inhibition, % (tested at 7.5 µM); 300,000 tested, 0.82% active; AID 1813; in the data active means inhibition above about 60%;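 further: H4 neuroglioblastoma cells stably carrying SNCA 5'UTR luciferase fusion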
BaF3 parental: parental Ba/F3 viability inhibition as JAK2V617F counter-screen. CellTiter-Glo ATP luminescence. AID 1486. 220,000 tested, 1.1% active. inhibition, % at 5.6 µM;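 active means inhibition above a per-campaign cutoff, the mean inhibition of all tested compounds plus 3 SD, cut at about 27% in these data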
KLF5 inhibitor: inhibitors of KLF5 expression | DLD-1 KLF5 promoter-luciferase reporter, luminescence | inhibition, % at 5 µM | 290,000 tested, 0.23% active | AID 1700;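 active means inhibition above a per-plate limit of that plate's mean compound inhibition plus 3 SD, cut at about 60% in these data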;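 further: higher means less KLF5 promoter-driven luciferase light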
IEC-6 tox: counter-screen for KLF5 inhibitors: cytotoxicity in IEC-6 cells; AID 1825; inhibition, % at 5 µM; 290,000 tested, 0.78% active; IEC-6 cytotoxicity, luminescence viability
IEC-6 tox confirm: IEC-6 cytotoxicity, confirmation assay; shares compounds with IEC-6 tox; IEC-6 rat intestinal epithelial viability, luminescence; inhibition, % at 5 µM; 1,900 tested, 63% active
Each line names hits and unclear results; the compound was inactive in the other large screens (follow-up assays come after a bar, where shown). Sampled rows, rich in hits. Any-hit rate of the full collection: about 2.2%. Unless noted, no stated cut-off is given here; in the data, active means inhibition above about 22%; inactive means the rest.

Cc1cc(NC(=O)C2CC(=O)N(c3ccc(F)cc3)C2)no1 (centres undefined)	none (no result: Ba/F3 V617F tox, APP 5UTR inh, BaF3 parental)
CC(C)NC(=O)c1cc(-c2cccs2)nc2ccccc12	none (no result: Ba/F3 V617F tox, APP 5UTR inh, BaF3 parental)
COc1cc(-c2noc(C)c2C#Cc2ccsc2)cc(OC)c1OC	aSyn UTR inh 68.8, IEC-6 tox 83.0 (no result: Ba/F3 V617F tox, APP 5UTR inh, BaF3 parental) | IEC-6 tox confirm 61.4
Cc1cccc(NS(=O)(=O)c2ccc(-c3cnc(C4CC4)o3)cc2)c1C	aSyn UTR inh 99.7, IEC-6 tox 87.9 (no result: Ba/F3 V617F tox, APP 5UTR inh, BaF3 parental) | IEC-6 tox confirm 58.3
COc1cc2c(cc1OC)-c1c(OC)c(OC)cc3ccnc(c13)C2=O	Ba/F3 V617F tox 46.9, aSyn UTR inh 110.2, BaF3 parental 39.3, IEC-6 tox 28.6 | IEC-6 tox confirm 24.5
COc1cc2c(cc1OC)C(C)N(C(=O)c1cc(Cl)nc(Cl)c1)CC2 (centres undefined)	IEC-6 tox 39 (no result: Ba/F3 V617F tox, APP 5UTR inh, BaF3 parental) | IEC-6 tox confirm inactive
Cc1nn(C(=O)CCCC(=O)NCc2ccccc2)c2ccccc12	none (no result: Ba/F3 V617F tox, APP 5UTR inh, BaF3 parental)
O=C(NCC(=O)N(c1cccnc1)C(C(=O)NC1CCCC1)c1ccccc1F)c1ccco1 (centres undefined)	none (no result: Ba/F3 V617F tox, APP 5UTR inh, BaF3 parental)
CCNc1nc2c(c(=O)n(C)c(=O)n2C)n1Cc1ccc(Cl)cc1	none (no result: Ba/F3 V617F tox, APP 5UTR inh, BaF3 parental)
COc1ccc(C(=O)c2ccc(N(C)C)cc2)c(OC)c1	Ba/F3 V617F tox 50, APP 5UTR inh 78, BaF3 parental 52, IEC-6 tox 54 | IEC-6 tox confirm 53
NC(=O)c1c(NC(=O)c2ccc([N+](=O)[O-])o2)sc2c1CCCC2	aSyn UTR inh 95, IEC-6 tox 100 (no result: Ba/F3 V617F tox, APP 5UTR inh, BaF3 parental) | IEC-6 tox confirm 39
CCCn1c(SCC(=O)Nc2ccccc2OC)nnc1-c1ccco1	IEC-6 tox 35 (no result: Ba/F3 V617F tox, APP 5UTR inh, BaF3 parental) | IEC-6 tox confirm inactive
COc1ccc(CNC(=O)C/C(C)=N/NC(=O)c2cc(OC)cc(OC)c2)cc1	IEC-6 tox 77 (no result: Ba/F3 V617F tox, APP 5UTR inh, BaF3 parental) | IEC-6 tox confirm inactive
CC(=O)COc1cc2c(-c3cc4ccccc4o3)cc(=O)oc2cc1C	none (no result: Ba/F3 V617F tox, APP 5UTR inh, BaF3 parental)
CN1C2CCC1/C(=C\c1ccccc1F)C(=O)/C2=C/c1ccccc1F	IEC-6 tox 33 | IEC-6 tox confirm inactive
C/C(=N\NC(=O)C(c1ccccc1)c1ccccc1)c1ccc(O)cc1	none (no result: Ba/F3 V617F tox, APP 5UTR inh, BaF3 parental)
CC(C)NC1=C(Cl)C(=O)c2ccccc2C1=O	IEC-6 tox 44 | IEC-6 tox confirm inactive
CCn1c(=O)c2cc(C(=O)NCCCOC)sc2c2ccccc21	IEC-6 tox 22 (no result: Ba/F3 V617F tox, APP 5UTR inh, BaF3 parental) | IEC-6 tox confirm inactive
Cc1ccc2nc(SCc3nnc(-c4ccccc4Br)o3)[nH]c2c1	IEC-6 tox 22 | IEC-6 tox confirm inactive
Cc1ccc(CNC(=O)CSCc2ccc(F)cc2)cc1	none
CC(=O)Nc1ccc(NC(=O)CSc2nnc(NC(=O)C3CC(=O)N(c4ccc(F)cc4)C3)s2)cc1 (centres undefined)	none (no result: Ba/F3 V617F tox, APP 5UTR inh, BaF3 parental)
Cn1c2ccccc2c2cc(C(=O)NNC(=O)CCl)sc21	IEC-6 tox 26.6 | IEC-6 tox confirm inactive
Cc1nc2c(sc3nc4c(cc32)COC(C)(C)C4)c(=O)n1CC(=O)NCc1ccco1	Ba/F3 V617F tox 76, BaF3 parental 79, IEC-6 tox 63 | IEC-6 tox confirm 38
O=C(c1ccccc1)c1cc([N+](=O)[O-])ccc1N1CCCC1	none
CCn1c(O)c(N=NC(=O)CNC(=O)Cc2ccccc2)c2ccccc21	none (no result: Ba/F3 V617F tox, APP 5UTR inh, BaF3 parental)
Cc1ccc(NC(=O)c2nsc(Cl)c2Cl)cc1	IEC-6 tox 24 (no result: APP 5UTR inh) | IEC-6 tox confirm inactive
O=c1cc(-c2ccccc2Cl)oc2cc(O)cc(O)c12	none
C#CCn1c(O)c(N=NC(=O)CNC(=O)c2cccnc2)c2ccccc21	none (no result: Ba/F3 V617F tox, APP 5UTR inh, BaF3 parental)
C=CCSc1nsc(NC(=O)Nc2ccc(F)cc2)n1	IEC-6 tox 32 (no result: Ba/F3 V617F tox, APP 5UTR inh, BaF3 parental) | IEC-6 tox confirm 48
Cc1ccccc1-c1nc(CN2CCC(C(=O)NCCCN3CC(C)CC(C)C3)CC2)c(C)o1 (centres undefined)	IEC-6 tox 60 | IEC-6 tox confirm 53
CCOc1ccc(N(CC(=O)N2CCOCC2)S(=O)(=O)c2ccc(F)cc2)cc1	none (no result: Ba/F3 V617F tox, APP 5UTR inh, BaF3 parental)
